Records with an inconclusive call do not appear. Unmarked numbers belong to inactive results. Calls of active or inactive are those of the source. Calls come from the whole dose curve; as a rule, active = well fitted curve in the direction sought with a large enough effect in the repeat runs; inconclusive = weak or mixed curves; inactive = no such curve, though single readings can be large; an effect the other way counts as inactive or inconclusive.
tested on: not listed separately; assay: qHTS assay to identify small molecule antagonists of the constitutive androstane receptor (CAR) signaling pathway - cell viability counter screen (AID 1224837); settings: HepG2-CYP2B6-hCAR viability, CellTiter-Fluor, 23 h, co-treated with 50 nM CITCO; series mostly up to 92.4 µM; activity change, negative = cytotoxicity: at the top concentration; note: nearly all actives have a fitted effect of over 45% in size
Outline: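 HepG2 cells stably carrying hCAR and CYP2B6-2.2kb reporter, stimulated with 50 nM CITCO and compounds at 15 concentrations for 23 h at 37 C. Viability measured by CellTiter-Fluor fluorescence.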
% is set by controls: 0 for no effect and ±100 for the full control effect.

In order of falling “activity change, negative = cytotoxicity” value:
1. OCC1(CO)COCOC1  6.53%
2. CCCCCCCCCOC(=O)CCCCC(=O)OCCCCCCC  4.85%
3. CC(C)=CCC/C(C)=C/COC=O  4.53%
4. CCC/C=C(\C=O)CC  4.04%
5. CC(C)[C@H]1CC[C@H](C)C[C@@H]1O  3.07%
6. O=C(O)CCCCCC(=O)O  2.9%
7. OCC1CCC(CO)CC1 (centres undefined)  2.18%
8. CC(C)OC(=O)CCC(=O)OC(C)C  1.84%
9. COc1ccc(CCO)cc1  1.81%
10. CCCc1ccc(O)cc1  1.07%
11. CCc1occc(=O)c1O  0.959%
12. C[C@@H](O)C(=O)O  0.81%
13. CC(=O)CC(=O)OC(C)(C)C  0.702%
14. CC12CCC(C1)C(C)(C)C2O (centres undefined)  0.606%
15. COP(=O)(O)OP(=O)(O)OC  0.194%
16. COC(=O)CCCCC(=O)O  -0.312%
17. CC(=O)CCc1ccc(OC(C)=O)cc1  -1.88%
18. ONc1ccccc1  -4.03%
19. CC(C)(CO)C(O)C(=O)NCCCO (centres undefined)  -5.33%
20. C=CCSSCCC  -6.77%
21. COS(=O)(=O)O  -9.21%

In order of falling “activity change, negative = cytotoxicity” value:
1. [O-][n+]1cccc(/C(Cl)=N/OC[C@@H](O)CN2CCCCC2)c1  7.26% [at 42.5 µM]
2. CCC(C(=O)OCCN1CCOC(c2ccccc2)C1C)c1ccccc1 (centres undefined)  1.66% [at 42.5 µM]
3. CCN(CC)CCN  1.25% [at 42.5 µM]
4. O=C1NC(c2ccccc2)(c2ccccc2)C(=O)N1COP(=O)(O)O  0.987% [at 42.5 µM]
5. O=C(CCCCC(=O)Nc1c(I)cc(I)c(C(=O)O)c1I)Nc1c(I)cc(I)c(C(=O)O)c1I  0.571% [at 42.5 µM]
6. CC(C)OC(=O)OCOP(=O)(CO[C@H](C)Cn1cnc2c(N)ncnc21)OCOC(=O)OC(C)C  0.372% [at 42.5 µM]
7. Cc1ncc([N+](=O)[O-])n1CC(C)O (centres undefined)  0.081% [at 42.5 µM]
8. COc1cc(OC)nc(O[C@H](C(=O)O)C(OC)(c2ccccc2)c2ccccc2)n1  -0.313% [at 42.5 µM]
9. CC1(C)Oc2ccc(C#N)cc2[C@@H](N2CCCC2=O)[C@@H]1O  -0.619% [at 42.5 µM]
10. C[C@]12CCC(=O)C=C1CC[C@H]1[C@@H]3CC[C@](O)(C(=O)CO)[C@@]3(C)C[C@H](O)[C@@]12F  -1.1% [at 42.5 µM]
11. Cn1c(=O)c2[nH]c(Br)nc2n(C)c1=O  -2.41% [at 42.5 µM]
12. CC(C)NC(=O)c1ccc(C=O)cc1  -2.76% [at 42.5 µM]
13. CO[Si](CCCn1c(=O)n(CCC[Si](OC)(OC)OC)c(=O)n(CCC[Si](OC)(OC)OC)c1=O)(OC)OC  -7.78% [at 42.5 µM]

In order of falling activity change, negative = cytotoxicity:
1. N[C@@H](Cc1ccc(O)cc1)C(=O)O  8.2% [at 8.39 µM]
2. O=C1c2ccccc2C(=O)c2cc(Cl)ccc21  2.26% [at 8.39 µM]

CCOC(CN1CCN(CC(C)C(=O)c2ccccc2)CC1)c1ccccc1 (centres undefined) gave an activity change, negative = cytotoxicity of 3.98% [at 19 µM].

target: Nuclear receptor subfamily 1 group I member 3 (Homo sapiens) (UniProt Q14994); assay: qHTS assay to identify small molecule antagonists of the constitutive androstane receptor (CAR) signaling pathway (AID 1224838); settings: HepG2-CYP2B6-hCAR luciferase, CITCO-stimulated, 24 h; series mostly up to 92.4 µM; activity, negative = inhibition: at the top concentration; note: nearly all actives have a fitted effect of over 40% in size; note: potency is the fitted concentration of half-maximal effect
Outline: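 HepG2 cells stably carrying hCAR and a CYP2B6-2.2kb luciferase reporter, seeded 4 hrs before compound (15 concentrations). Stimulated with 50 nM CITCO for 24 hr at 37 C. ONE-Glo luminescence read after 30 min at room temperature.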

Chain of Nuclear receptor subfamily 1 group I member 3 (Homo sapiens) (Q14994 whole entry, looked up): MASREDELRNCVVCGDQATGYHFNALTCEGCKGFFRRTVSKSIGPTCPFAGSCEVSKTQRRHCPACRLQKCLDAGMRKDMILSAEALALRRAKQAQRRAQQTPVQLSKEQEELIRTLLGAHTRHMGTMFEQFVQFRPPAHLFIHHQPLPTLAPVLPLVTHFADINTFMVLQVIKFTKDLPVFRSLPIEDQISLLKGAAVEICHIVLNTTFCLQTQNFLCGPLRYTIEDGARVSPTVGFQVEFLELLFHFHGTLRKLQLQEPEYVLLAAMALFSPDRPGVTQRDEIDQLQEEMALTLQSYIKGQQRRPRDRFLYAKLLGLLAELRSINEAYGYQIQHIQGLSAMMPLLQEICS

In order of rising “activity, negative = inhibition” value:
1. COS(=O)(=O)O  -19.5%
2. C=CCSSCCC  -18.1%
3. CC12CCC(C1)C(C)(C)C2O (centres undefined)  -11.8%
4. CCC/C=C(\C=O)CC  -10.9%
5. CC(C)=CCC/C(C)=C/COC=O  -8.9%
6. CCc1occc(=O)c1O  -6.82%
7. COC(=O)CCCCC(=O)O  -6.31%
8. COc1ccc(CCO)cc1  -3.66%
9. COP(=O)(O)OP(=O)(O)OC  -3.27%
10. C[C@@H](O)C(=O)O  -1.92%
11. CC(=O)CC(=O)OC(C)(C)C  -1.75%
12. OCC1CCC(CO)CC1 (centres undefined)  -0.998%
13. CC(C)(CO)C(O)C(=O)NCCCO (centres undefined)  2.46%
14. O=C(O)CCCCCC(=O)O  2.73%
15. CC(C)OC(=O)CCC(=O)OC(C)C  2.86%
16. CCCc1ccc(O)cc1  5.31%
17. CC(C)[C@H]1CC[C@H](C)C[C@@H]1O  9.1%
18. CC(=O)CCc1ccc(OC(C)=O)cc1  9.48%
19. OCC1(CO)COCOC1  13.9%
20. CCCCCCCCCOC(=O)CCCCC(=O)OCCCCCCC  14.4%
21. ONc1ccccc1  121%

In order of rising “activity, negative = inhibition” value:
1. CCN(CC)CCN  -24.6% [at 42.5 µM]
2. COc1cc(OC)nc(O[C@H](C(=O)O)C(OC)(c2ccccc2)c2ccccc2)n1  -19.6% [at 42.5 µM]
3. CO[Si](CCCn1c(=O)n(CCC[Si](OC)(OC)OC)c(=O)n(CCC[Si](OC)(OC)OC)c1=O)(OC)OC  -9.53% [at 42.5 µM]
4. CC1(C)Oc2ccc(C#N)cc2[C@@H](N2CCCC2=O)[C@@H]1O  -9.31% [at 42.5 µM]
5. O=C1NC(c2ccccc2)(c2ccccc2)C(=O)N1COP(=O)(O)O  -8.2% [at 42.5 µM]
6. O=C(CCCCC(=O)Nc1c(I)cc(I)c(C(=O)O)c1I)Nc1c(I)cc(I)c(C(=O)O)c1I  -4.69% [at 42.5 µM]
7. Cn1c(=O)c2[nH]c(Br)nc2n(C)c1=O  -4.19% [at 42.5 µM]
8. Cc1ncc([N+](=O)[O-])n1CC(C)O (centres undefined)  -0.581% [at 42.5 µM]
9. C[C@]12CCC(=O)C=C1CC[C@H]1[C@@H]3CC[C@](O)(C(=O)CO)[C@@]3(C)C[C@H](O)[C@@]12F  12.2% [at 42.5 µM]
10. CC(C)NC(=O)c1ccc(C=O)cc1  14.2% [at 42.5 µM]
11. CCC(C(=O)OCCN1CCOC(c2ccccc2)C1C)c1ccccc1 (centres undefined)  16.2% [at 42.5 µM]
12. [O-][n+]1cccc(/C(Cl)=N/OC[C@@H](O)CN2CCCCC2)c1  18.9% [at 42.5 µM]

In order of rising activity, negative = inhibition:
1. N[C@@H](Cc1ccc(O)cc1)C(=O)O  -4.54% [at 8.39 µM]
2. O=C1c2ccccc2C(=O)c2cc(Cl)ccc21  54.9% [at 8.39 µM]

With CC(C)OC(=O)OCOP(=O)(CO[C@H](C)Cn1cnc2c(N)ncnc21)OCOC(=O)OC(C)C the Potency was 2.37 µM (active).

With CCOC(CN1CCN(CC(C)C(=O)c2ccccc2)CC1)c1ccccc1 (centres undefined) the activity, negative = inhibition was -25.3% [at 19 µM].
